Shown are actives, neighbours in structure and some others; about 3.6% of the full set was active somewhere.
MmCpn inh – inhibitors of Methanococcus maripaludis chaperonin TRiC (MmCpn). purified Mm-Cpn ATPase, ADP Transcreener TR-FRET. Potency, µM (titrated, usually from 76.9 µM), inactives show at the highest dose activity, negative = inhibition, usual class: inhibitors. 330,000 tested, 0.031% active. AID 504842; note: % is set by controls: 0 for no effect and ±100 for the full control effect; nearly all actives have a fitted effect of over 80% in size
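Purified archaeal chaperonin (25 nM final) was preincubated with compound for 10 min at 37°C, then ATP (10 uM final) was added for 30 min at 37°C in Tris pH 7.4/KCl/MgCl2/DTT buffer. ADP was quantified by HTRF Transcreener TR-FRET.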
ClpP mod – qHTS Assay for Activators of ClpP; Potency, µM (series often up to 57.5 µM), without a hit: at the top dose activity change, negative = active; 340,000 tested, 1.9% active; purified B. subtilis ClpP, FRET peptide cleavage, 20 min; ATP-dependent Clp protease proteolytic subunit (Bacillus subtilis (strain 168)), P80244; AID 651965, 2013; active = well fitted falling curve with a large enough effect; inconclusive = small, poorly fitted or top-dose-only effect; inactive = no such curve, though single readings can be large or run the other way; note: the source files actives as falling curves though it sought activators and does not explain the sign; nearly all actives have a fitted effect of over 65% in size
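Purified B. subtilis ClpP, 10 microg/mL final in Tris/HCl pH8 with KCl, BSA, glycerol and Tween-20, cleaved an Abz/nitrotyrosine-quenched decapeptide. Fluorescence (ex 320, em 430) was read at 0 and 20 min at room temperature. Delta was normalized to 5.8 microM ADEP and DMSO/no-enzyme controls.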
aSyn rescue – rescues yeast growth from alpha-synuclein toxicity; Yeast expressing alpha-synuclein, growth rescue, BacTiter-Glo, 24 h; Potency, µM (doses to about 46.1 µM), without a hit: at the highest dose growth rescue (activation), hits mostly activators; 370,000 tested, 0.14% active; AID 652106; note: % of control where 0% means no effect; nearly all actives have a fitted effect of over 65% in size
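Rescue of yeast growth: cells expressing toxic alpha-synuclein, induced in galactose at OD600 0.02, incubated with compound 24 h at 30 C. ATP luminescence quantified growth; inhibitors of toxicity appear as activators.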
FUS yeast rescue – suppressors of FUS proteinopathy in yeast. 390,000 tested, 0.24% active. AID 1347120. Potency, µM (top dose mostly 76.6 µM), usual class: activators. S. cerevisiae FUS-expressing, growth rescue, OD600, 24 h;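 note: plate controls were DMSO vehicle for no effect and reference control for full effect; nearly all actives have a fitted effect of over 55% in size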
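Absorbance at 600 nm, taken 24hr after compound addition, measured rescue of FUS-yeast growth at 30C. Induction used 2% galactose with seeding at OD 0.005. Controls: CP55940 from 92uM final, DMSO only.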
TDP43 rescue – TDP-43 toxicity inhibition in yeast; TDP-43 expressing yeast growth rescue, BacTiter-Glo, 24 h; Potency, µM (series often up to 46.1 µM), inactives show at the top dose growth rescue (activation), most hits filed as activators; 410,000 tested, 1.8% active; AID 652104; note: % of control where 0% means no effect; nearly all actives have a fitted effect of over 50% in size
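Growth rescue of TDP-43-toxic yeast measured as ATP luminescence (BacTiter-Glo). Cells grown to mid-log in raffinose, induced in galactose at OD600=0.02, exposed to compound 24 hr at 30 deg C.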
Abeta yeast res – A-beta toxicity reversal in yeast; yeast expressing A-beta42, growth rescue, OD600, 48 h; response scale: 0% DMSO, 100% iron-clioquinol control; Potency, µM (top dose mostly 46.1 µM), actives largely listed as activators; 410,000 tested, 0.063% active; note: nearly all actives have a fitted effect of over 55% in size
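Growth rescue measured by 600 nm absorbance after 48 h yeast culture at 30 C with compound. Values normalized between DMSO and an equimolar ferric chloride plus clioquinol control.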
* hit, by the source's call; i = inactive; ? = inconclusive; nt = no result given. Unless noted, calls come from the whole dose curve; as a rule, active = well fitted curve in the direction sought with a large enough effect; inconclusive = small, poorly fitted or top-dose-only effect, or another doubt; inactive = no such curve, though single readings can be large; an effect the other way counts as inactive or inconclusive. Potency is the fitted concentration of half-maximal effect.

SMILES | MmCpn inh | ClpP mod | aSyn rescue | FUS yeast rescue | TDP43 rescue | Abeta yeast res
Cc1ccc(Cl)cc1NC(=O)N1CCC2(CC1)Oc1ccccc1C(=O)N2Cc1ccccc1F | nt | -1.7% | nt | i | -8.4% | i
COc1ccccc1N=c1scc(-c2ccc(S(=O)(=O)N3CCCC3)cc2)n1C | nt | -0.6% | nt | i | 15.6% | i
CC1=C(C)CS(=O)N(S(=O)(=O)c2ccccc2)C1 (stereo not drawn) | 1.0% | 0.4% | -22.0% | i | 12.6µM* | i
COc1ccc(-c2noc(C3CCCN(C(=O)Nc4ccc(C)c(F)c4)C3)n2)cc1 (stereo not drawn) | nt | nt | nt | i | nt | nt
Cc1ccc(C(=O)Nc2ccc3c(c2)C(=O)N(CC2CCCO2)C3=O)cc1 (stereo not drawn) | -6.5% | 0.4% | 0.1% | i | -4.5% | i
CC(=O)c1cccc(NC(=O)c2nc(-c3ccc(C)cc3)n3c2CCCCC3)c1 | nt | -0.7% | 1.5% | ? | 20µM* | i
CCCn1cnc2cc(NCc3cccc(OC)c3)ccc21 | -1.1% | 28.2µM* | 0.0% | i | -18.3% | i
COc1ccc2[nH]c3c(NCCN(C(C)C)C(C)C)ncnc3c2c1 | -4.1% | 17.8µM* | -2.1% | ? | 0.7% | i
CC(C)NC(=S)N/N=C/c1ccc(C(C)(C)C)cc1 | -0.4% | 3.3% | -5.5% | i | 0.0% | 5.62µM*
COc1ccc(N2CCN(C(=O)C3CCN(Cc4nc(-c5ccc(Cl)cc5)oc4C)CC3)CC2)cc1 | nt | -2.0% | nt | i | -2.1% | i
COc1cc(NC(=O)c2csc(-c3ccncc3)n2)cc(C(=O)Nc2cccc(C(F)(F)F)c2)c1 | -5.1% | -15.3% | 0.6% | ? | 20µM* | i
COc1ccc(/C=C/c2ccc3ccccc3n2)c(OC)c1 | nt | 4.3% | -35.5% | nt | nt | nt
COc1cccc(NC(=O)/C(C#N)=C\c2cn(Cc3ccc(Cl)cc3)c3ccccc23)c1 | nt | -0.7% | nt | i | 17.8% | i
CCc1cccc(C)c1NC(=O)CCCSc1nc2ccccc2s1 | -7.0% | 1.3% | -12.0% | i | -4.9% | i
COc1ccc(NC(=O)C2Cc3c(-c4ccccc4Oc4ccccc4)ccnc3O2)cc1 (stereo not drawn) | nt | -1.5% | 7.3% | i | 25.1µM* | i
CCOc1ccc(-c2csc(NC(=O)c3ccc(S(=O)(=O)N4CCc5ccccc5C4)cc3)n2)cc1 | ? | -7.6% | -3.0% | i | 14.8% | i
Cc1ccc(NC(=O)CSc2nc3ncccc3[nH]2)cc1F | nt | -0.1% | nt | i | 9.0% | i
CCSc1cnn(-c2ccccc2)c(=O)c1SCC | ? | -1.2% | -1.4% | i | ? | i
COC(=O)C1=CN(C)C=C(C(=O)OC)C1c1ccsc1 | -3.2% | 7.94µM* | 3.6% | i | -1.8% | i
Cc1ccnc(NC(=O)c2cc(S(=O)(=O)N3CCCCC3)ccc2Cl)c1 | ? | 22.4µM* | 4.3% | i | 1.2% | i
Cc1occc1C(=O)n1nnc2ccccc21 | nt | 1.8% | 11.0% | i | 15.8µM* | i
O=C(COC(=O)CCc1c[nH]c2ccccc12)NCCc1ccccc1 | 1.6% | -7.3% | 12.3% | nt | -10.8% | i
Cc1ccc(S(=O)(=O)NCc2ccc3c(c2)OCO3)cc1C | 0.7% | -1.8% | -20.1% | i | 17.8µM* | i
CCCCn1cc(S(=O)(=O)c2ccc(OC)cc2)c(=O)c2cc(F)c(N3CCCC3)cc21 | nt | -25.8% | nt | i | 6.0% | i
O=C(Nc1cccc(OC(F)(F)F)c1)c1cccc2c(-c3cccnc3)coc12 | nt | -10.3% | -16.1% | ? | 31.6µM* | i
SMILES | MmCpn inh | ClpP mod | aSyn rescue | FUS yeast rescue | TDP43 rescue | Abeta yeast res
Cc1ccc(S(=O)(=O)NCCc2sc3nc(-c4ccccc4)nn3c2C)cc1C | nt | -0.5% | nt | i | 12.6µM* | ?
CCCC(C)NC(=O)CN1C(=O)c2cccc3cccc1c23 (stereo not drawn) | 0.2% | 22.4µM* | 7.7% | i | 10.9% | i
CCn1c(=O)c2sccc2n2c(CCCC(=O)N3CCN(c4ccccc4OC)CC3)nnc12 | nt | -8.6% | nt | i | 9.3% | i
CC(=O)Nc1ccc(C23CC4CC(CC(C4)C2)C3)cc1 | 0.6% | -0.5% | -3.0% | i | 24.1% | i
COc1ccc(/C(N)=N/OC(=O)c2cccs2)cc1OC | -0.3% | nt | 3.4% | i | 22.4µM* | i
CN(C)C(=O)CCc1ccc2c3c([nH]c2c1)[C@]1(CCC2CCCC2)[C@@H](C(=O)N2CCOCC2)C[C@H](CC(=O)NCCC2=CCCCC2)C(=O)N1CC3 | 2.4% | 0.8% | -0.3% | 15.8µM* | 21.1% | i
CCC(=O)Nc1ccc(Cl)c(NC(=S)NC(=O)c2cc3ccccc3o2)c1 | 0.4% | 0.3% | -8.4% | nt | -5.1% | i
COc1ccc(CNC(=O)c2c(C)oc3c2C(=O)c2ccccc2C3=O)cc1 | -0.4% | 0.3% | 2.7% | i | ? | i
CCN(CC)CCCNc1cc2n(c(=O)n1)CCc1cc(OC)c(OC)cc1-2 | 0.3% | 25.1µM* | -13.9% | i | -3.9% | i
N=c1nc(-c2ccccc2)n(-c2ccccc2)s1 | nt | -3.7% | -48.2% | nt | nt | nt
CC(C)Cn1cc(NC(=O)N2CCN(c3ccc(F)cc3)CC2)c2ccccc2c1=O | nt | 3.8% | 3.1% | i | 25.9% | i
CCOC(=O)CN1C(=O)S/C(=C/c2cc(C)n(C)c2C)C1=O | nt | -0.8% | 14.0% | i | ? | i
COc1cccc(CNCCSc2nnnn2C)c1OCc1ccc(Cl)cc1 | nt | -0.5% | nt | i | -13.2% | i
O=C(CS(=O)(=O)c1cccc2nsnc12)N1CCN(c2cccc(C(F)(F)F)c2)CC1 | nt | -1.0% | 14.5% | i | 20µM* | i
COc1ccccc1N1CCN(C(=O)c2nc(SC)ncc2Cl)CC1 | nt | -1.3% | nt | i | 35.5µM* | i
COc1ccc(CNC(=O)CN2CCSc3ccccc32)c(OC)c1 | nt | -3.0% | -11.4% | i | ? | i
Cc1ccccc1OCC(=O)NCC(=O)OCC(=O)c1ccc2c(c1)CCCC2 | nt | -4.8% | 4.8% | nt | nt | nt
CCc1ccc2oc(-c3ccc(C)c(NC(=O)COc4ccc(Cl)cc4)c3)nc2c1 | nt | 4.0% | 2.4% | nt | nt | nt
O=C(Nc1ccc2oc(-c3ccccc3Cl)nc2c1)c1ncn[nH]1 | -0.2% | -28.8% | 1.0% | i | -10.5% | i
Cc1ccc(-c2cc(C(=O)Nc3cccnc3)c3ccccc3n2)o1 | -4.7% | -6.8% | 20.9% | 3.16µM* | -25.9% | i
